Laboratory results reported in PubChem BioAssay AID493194 (Broad Institute, 2011).
Entries with a potency or affinity are not part of this list. Inconclusive results are not listed.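 The calls were made as follows: active = a valid curve of falling signal whose half-effect concentration is at most ten times the top tested dose; inconclusive = flat curve at 30 to 70% inhibition, or poor fit; inactive = signal rise, flat within 30%, or potency beyond limit.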

The molecules below were run against Scavenger receptor class B member 1 (Mus musculus) (UniProt Q61009) (assay: mouse SR-BI DiI-HDL uptake blockers – ldlA[mSR-BI] cells, fluorescence, cherry pick, dose response (AID 493194;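 also: CHO cells lacking LDL receptor and overexpressing mouse SR-BI; cellular uptake of fluorescently labeled HDL measured as cell fluorescence; 0% = median of neutral control wells and -100% = median of positive control wells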)). Conditions: CHO ldlA[mSR-BI] DiI-HDL uptake fluorescence, 3 h; series mostly up to 35 µM; activity change, negative = inhibition: at the top concentration.
Chain of Scavenger receptor class B member 1 (Mus musculus) (Q61009 whole entry, looked up): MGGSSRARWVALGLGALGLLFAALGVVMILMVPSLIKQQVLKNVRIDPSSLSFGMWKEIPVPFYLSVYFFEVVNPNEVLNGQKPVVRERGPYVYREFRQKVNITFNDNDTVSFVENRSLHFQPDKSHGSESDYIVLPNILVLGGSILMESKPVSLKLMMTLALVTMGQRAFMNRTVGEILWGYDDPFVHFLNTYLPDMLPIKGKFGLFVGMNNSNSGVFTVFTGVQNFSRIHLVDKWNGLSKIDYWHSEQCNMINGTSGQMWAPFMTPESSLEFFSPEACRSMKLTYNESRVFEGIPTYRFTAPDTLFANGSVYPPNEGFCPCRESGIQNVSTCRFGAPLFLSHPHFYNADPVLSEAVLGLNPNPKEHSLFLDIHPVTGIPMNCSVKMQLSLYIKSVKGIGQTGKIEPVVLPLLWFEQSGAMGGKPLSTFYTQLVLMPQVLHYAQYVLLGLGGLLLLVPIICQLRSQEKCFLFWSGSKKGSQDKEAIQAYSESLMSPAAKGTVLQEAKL

Activity change, negative = inhibition, inactive:
O=C(NC1CC2CCCC(C1)N2C(=O)N1CCCCC1)C1CCCCC1 (stereo not given) 17.6%, O=C(Nc1ccccc1)C1=C(O)CC(c2ccoc2)CC1=Nc1ccccc1 (stereo not given) -26.7%, CCCCc1nnc(NC(=O)c2ccc(OCc3c(C)noc3C)cc2)s1 -0.944%, O=C(N[C@@H]1C/C=C\C[C@H](CC(=O)N(CCO)Cc2ccccc2)C(=O)NC[C@@H](c2ccccc2)OC1=O)OCC1c2ccccc2-c2ccccc21 17.1%, CCCCN(Cc1ccccc1)c1ncnc2nc[nH]c12 25.3%, COc1ccc(OC)c2[nH]c(C(=O)N3CCC(C(=O)O)CC3)cc12 -3.01%, N#Cc1ccc(Nc2nc(-c3ccc(O)cc3O)cs2)cc1C(F)(F)F 5.41%, Cc1c(C(=O)OCC2CCCO2)[nH]c2c1C(=O)CC(c1ccco1)C2 (stereo not given) -17%, Cc1ccc(C)c(N2CCN(CCCNC(=O)Cn3c(=O)c4cccn4c4cccnc43)CC2)c1 2.88%, Cc1ccc(C)c(NC(=O)c2ccc3c(c2)N(Cc2ccc(F)cc2)C(=O)CS3=O)c1 (stereo not given) 6.93%, CC(=O)c1cccc(NC(=O)c2ccc3c(c2)CCN3S(=O)(=O)c2ccccc2)c1 -0.128%, O=C(Nc1ccccc1)c1ccc2c(c1)CCN2S(=O)(=O)c1ccccc1 -4%, CCOC(=O)CSc1c(-c2ccc(Cl)cc2)[nH]c2ccccc12 7.74%, COc1cc(NC(=O)C2CC(c3c(F)cccc3Cl)=NO2)c(OC)cc1Cl (stereo not given) -16.2%, CC[C@]12c3[nH]c4cc(-c5ccco5)ccc4c3CCN1C(=O)[C@@H](CC(=O)NCc1ccc(OC)c(OC)c1)C[C@@H]2C(=O)N1CCN(C(=O)c2ccco2)CC1 -27.9%
